Compound activity deposited in PubChem by National Center for Advancing Translational Sciences (NCATS).
This is a sample that favours compounds with a hit; in the whole collection about 1% have one here.
TCR activator = activates T cell receptor signaling. primary human leukocytes, anti-CD3, IL-2 HTRF, 48 h. Potency, µM (top dose mostly 9.22 µM), for inactives: top-dose activation of IL-2 secretion, most hits filed as activators. 330,000 tested, under 10 active. AID 504894; also: % of control where 0% means no effect
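Human primary leukocytes + a-CD3 beads + cpd, 48 hr; IL-2 in supernatant by HTRF (ex 320nm / em 665nm). No co-stimulatory signal supplied.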
TRb-SRC2 inh = TRbeta-SRC2 interaction inhibition; P10828; 0.065% of 280,000 active; Potency, µM (top dose mostly 106 µM), for inactives: at the highest dose activity change, negative = inhibition, most hits filed as inhibitors; TRbeta-SRC2 peptide binding, fluorescence polarization; receptor liganded with 1 µM T3;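 also: potency is read from the fitted curve at half-maximal effect; plate controls were bound peptide for no effect and peptide without receptor for full effect; nearly all actives have a fitted effect of over 50% in size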
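Human TRb LBD (0.6 uM) plus Texas Red-labeled SRC2 peptide (20 nM), 1uM T3, 5% DMSO, 5 hr at ambient temperature. Decreased polarization (555/632 nm) flags inhibition; data normalized to free and bound peptide controls.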
TR SRC2 fluor cs = alters Texas Red total fluorescence, flagging assay interference; TRb/SRC2 Texas Red total fluorescence interference; Potency, µM (top dose mostly 106 µM), inactives show top-dose fluorescence change, negative = quenching; 0.29% of 280,000 active; AID 1479; active = well fitted curve in either direction with a large enough effect; inconclusive = small, poorly fitted or top-dose-only effect; also: potency is read from the fitted curve at half-maximal effect; % is scaled to controls: 0 for no effect and ±100 for the full control effect
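Flags fluorescent or light-absorbing compounds by total fluorescence, S + 2P, at 555 nm excitation and 632 nm emission. Mixture: 20 nM Texas Red SRC2 peptide, 0.6 uM human TRb LBD, 1 uM T3, 5% DMSO; compound exposure 5 h at ambient temperature.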
TSHR antag = blocks TSH signaling through the human TSH receptor | P16473 | TSHR-expressing cells, TSH-stimulated cAMP HTRF, 2 h; stronger effect = lower value | activity change, negative = inhibition, % at 11.5 µM | 0.2% of 330,000 active | AID 504810;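 active = activity change below a set negative limit, meaning inhibition stronger than a set level, cut at about -70% in these data; inconclusive = activity change between two set negative limits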; also: % is scaled to controls: 0 for no effect and ±100 for the full control effect
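Inhibition of cAMP made by TSHR-expressing cells under TSH stimulation (4nM final, EC80; 2 h, 37 deg C) is quantified with a one-step lysis HTRF kit, anti-cAMP cryptate versus cAMP-d2.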
Coupling enz = coupling enzyme interference in Giardia aldolase counter-screen | coupling enzyme system counterscreen, AmpLite Red fluorescence | activity change, negative = inhibition, % at 58.2 µM, hits read low | 0.67% of 290,000 active; in the data active = activity change below about -30%; also: % is scaled to controls: 0 for no effect and ±100 for the full control effect
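Coupling enzymes only (glyceraldehyde-3-phosphate) + compound, at 57.5 uM final, 10 min RT; add substrate/coupling/AmpLite Red mix, 20 min RT; fluorescence ex 525/em 598 nm. Actives flag coupling-system interference.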
NPSR antagonist = blocks cAMP signaling of the human neuropeptide S receptor; Q6W5P4; CHO-NPSR cells, cAMP TR-FRET, antagonist mode; Potency, µM (top dose mostly 38.3 µM), for inactives: at the top dose activity change, negative = inhibition, usual class: inhibitors; 1% of 220,000 active; AID 1461; also: potency is read from the fitted curve at half-maximal effect; % is scaled to controls: 0 for no effect and ±100 for the full control effect; nearly all actives have a fitted effect of over 50% in size
Target sequence (Q6W5P4 whole entry, looked up): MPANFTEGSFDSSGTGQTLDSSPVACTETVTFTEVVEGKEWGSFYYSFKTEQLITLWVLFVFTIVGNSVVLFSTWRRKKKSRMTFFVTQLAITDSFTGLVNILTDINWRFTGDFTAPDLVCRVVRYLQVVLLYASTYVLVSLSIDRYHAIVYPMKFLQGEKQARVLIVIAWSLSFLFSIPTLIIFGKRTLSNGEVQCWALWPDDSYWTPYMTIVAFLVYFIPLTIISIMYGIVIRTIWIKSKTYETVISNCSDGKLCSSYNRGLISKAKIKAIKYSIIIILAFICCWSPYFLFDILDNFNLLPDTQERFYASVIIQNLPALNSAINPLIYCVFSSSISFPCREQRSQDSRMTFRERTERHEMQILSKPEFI
An asterisk follows results filed as active; [ ] = another dose, or the depositor's remark. Unless noted, calls follow the shape of the dose curve; as a rule, active = well fitted curve in the direction sought with a large enough effect; inconclusive = small, poorly fitted or top-dose-only effect, or another doubt; inactive = no such curve, though single readings can be large; an effect the other way counts as inactive or inconclusive.

For COCCN1C(=O)/C(=C/c2ccc(OCc3ccc(C(=O)O)cc3)c(OC)c2)SC1=Nc1ccccc1 the results were TCR activator -4%[46.1 µM], TRb-SRC2 inh 0%, TR SRC2 fluor cs -1%, TSHR antag -22, Coupling enz 7 and NPSR antagonist 13µM*.
Screening Cc1ccc(NC2=C/C(=N\S(=O)(=O)c3cccs3)c3ccccc3C2=O)c(C)c1 returned TCR activator 2%[46.1 µM], TRb-SRC2 inh -27%, TR SRC2 fluor cs -2%, TSHR antag -36, Coupling enz -2 and NPSR antagonist 4µM*.
Screening O=c1c2c3nc4ccccc4nc3n(Cc3ccccc3)c2ncn1Cc1ccco1 returned TCR activator -16%, TRb-SRC2 inh 4%, TR SRC2 fluor cs 0%, TSHR antag -6, Coupling enz -9 and NPSR antagonist 10µM*.
`CSc1nc(-c2ccco2)nn1S(=O)(=O)c1ccccc1` gave TRb-SRC2 inh -9%, TR SRC2 fluor cs -1%, TSHR antag 7, Coupling enz -1 and NPSR antagonist 7%[46.1 µM].
For CN(C)c1ccc(C(CNC(=O)c2ccc(C(C)(C)C)cc2)N2CCOCC2)cc1 (configuration not stated) the results were TRb-SRC2 inh 4% and TR SRC2 fluor cs -1%.
c1cc2ccc3ccc4ccc5cccc6c(c1)c2c3c4c56 was read as TRb-SRC2 inh -5%[201 µM] and TR SRC2 fluor cs 0%[201 µM].
`CN(C)C1C(=O)C(C(N)=O)=C(O)[C@@]2(O)C(=O)C3=C(O)c4c(O)ccc(Cl)c4C(O)[C@H]3C[C@@H]12` (some centres not stated) gave TRb-SRC2 inh -2%, TR SRC2 fluor cs -4% and Coupling enz -1.
Screening Cn1c2ccccc2c(=O)n2c(=O)c3ccccc3cc12 returned TRb-SRC2 inh 0%, TR SRC2 fluor cs 3%, TSHR antag -4, Coupling enz -35* and NPSR antagonist -8%[46.1 µM].
Screening CCCN1C(=O)C2(c3ccccc31)c1c(oc3ccc(C)cc3c1=O)C(=O)N2CCOC (configuration not stated) returned TRb-SRC2 inh 1% and TR SRC2 fluor cs 8%.
`COc1ccc(CNc2nc(-c3ccc(C(=O)N(C)C)cc3)nc3ccccc23)c(OC)c1` gave TRb-SRC2 inh 6%, TR SRC2 fluor cs -10% and Coupling enz -13.
COC1=C(OC)C(=O)C(Sc2ccc3ccccc3c2)=CC1=O was read as TCR activator 3%.
For COc1ccc(C(=O)Nc2cccc(-c3nc4cccnc4s3)c2C)c(OC)c1 the results were TRb-SRC2 inh -13% and TR SRC2 fluor cs 100µM*[quencher].
CCCCC(CC)COC(C)=O (configuration not stated) was read as TRb-SRC2 inh 6%[201 µM] and TR SRC2 fluor cs -2%[201 µM].
COc1cc2c(cc1OC)CN(C(=O)Nc1ccccc1)CC2 was read as TCR activator 2%, TRb-SRC2 inh -10%, TR SRC2 fluor cs 112µM*[quencher], TSHR antag -6 and Coupling enz -1.
For CCOc1ccccc1-c1c2cc(O)c(=O)cc-2oc2cc(O)c(O)cc12 the results were TCR activator 6%[46.1 µM], TRb-SRC2 inh -6%, TR SRC2 fluor cs 3%, TSHR antag 8, Coupling enz -62* and NPSR antagonist -13%.
For CCOc1cc(N2CCOCC2)c(OCC)cc1NC(=O)c1ccc(S(C)(=O)=O)cc1 the results were TCR activator 1%, TRb-SRC2 inh -5%, TR SRC2 fluor cs -9%, TSHR antag -8, Coupling enz 1 and NPSR antagonist -6%.
COc1ccccc1N1CCN(c2ncnc3c2cnn3-c2cc(Cl)ccc2C)CC1 was read as TRb-SRC2 inh 8% and TR SRC2 fluor cs -1%.
Screening CN1CCc2c(n(CC(O)CNCc3ccccc3)c3ccccc23)C1=O (configuration not stated) returned TCR activator 6%, TRb-SRC2 inh 1%, TR SRC2 fluor cs 1%, TSHR antag 10, Coupling enz -24 and NPSR antagonist -24%.
For O=S(=O)(O)c1cc(S(=O)(=O)O)c2c(N=Nc3ccccc3)c(O)ccc2c1 the results were TRb-SRC2 inh 0%[201 µM] and TR SRC2 fluor cs -14%[201 µM].
CC1(OC(=O)C2CCCC2)C(=O)C=C2C=C(c3ccsc3)N(CCCCO)C=C2C1=O (configuration not stated) was read as TCR activator -3%, TRb-SRC2 inh 9%[11.2 µM], TR SRC2 fluor cs -1%[11.2 µM], TSHR antag -1, Coupling enz -37* and NPSR antagonist 1%.
N[C@H](C(=O)O)[C@H](OCc1ccccc1)C(=O)O was read as TRb-SRC2 inh 1%, TR SRC2 fluor cs -1% and Coupling enz 5.
`COc1ccccc1/C=N/NC(=O)CSc1cc(C)nc2ccccc12` gave TCR activator 1%, TRb-SRC2 inh -2%, TR SRC2 fluor cs -3%, TSHR antag -13, Coupling enz 2 and NPSR antagonist 9%.
`O=C(CNc1cccc2ccccc12)N/N=C/c1cccc(Oc2ccccc2)c1` gave TCR activator 0%, TRb-SRC2 inh 7%, TR SRC2 fluor cs -2%, TSHR antag 3, Coupling enz -32* and NPSR antagonist -12%.
`Cc1ccc(C)n1-c1cc([N+](=O)[O-])ccc1-n1ccnc1` gave TCR activator -4%, TRb-SRC2 inh -3%, TR SRC2 fluor cs -4%, TSHR antag 5, Coupling enz 2 and NPSR antagonist 6%.
`COc1ccc(S(=O)(=O)NCCN2CCOCC2)c(C)c1C` gave TCR activator 5%, TSHR antag 14 and Coupling enz -2.
For C=CCS(=O)(=O)c1cccc2cccnc12 the results were TCR activator 1%, TRb-SRC2 inh -9%, TR SRC2 fluor cs 2%, TSHR antag 4, Coupling enz -34* and NPSR antagonist -9%.
`O=C(Nc1nc2cc3c(cc2s1)OCCO3)c1cccc(N2C(=O)CCC2=O)c1` gave TCR activator -2%, TRb-SRC2 inh 2%, TR SRC2 fluor cs -5%, TSHR antag 3, Coupling enz 3 and NPSR antagonist 9%.
`CN(C)c1ccc(NC(=O)N2CCOCC2)cc1` gave TCR activator 8%[46.1 µM], TRb-SRC2 inh -10%, TR SRC2 fluor cs -1%, TSHR antag -36, Coupling enz -32* and NPSR antagonist -9%[46.1 µM].
For Cc1ccc2c(c1)C(O)(c1c(C)[nH]c3ccccc13)C(=O)N2 (configuration not stated) the results were TCR activator 4%, TRb-SRC2 inh -5%, TR SRC2 fluor cs -2%, TSHR antag 6, Coupling enz -35* and NPSR antagonist -13%[46.1 µM].
CCN1/C(=C/c2ccc3ccccc3[n+]2CCCS(=O)(=O)[O-])C=Cc2cc(C)ccc21 was read as TCR activator 2%, TSHR antag 10 and Coupling enz 4.
Screening CC(Nc1cc(N2CCN(S(=O)(=O)N(C)C)CC2)ccc1[N+](=O)[O-])c1ccccc1 (configuration not stated) returned TRb-SRC2 inh 0%, TR SRC2 fluor cs -1%, TSHR antag 3, Coupling enz -34* and NPSR antagonist -55%.
Screening Cc1ccc(OCCSc2nc3ccccc3n2CC(=O)N2CCOCC2)c(C)c1 returned TRb-SRC2 inh -6% and TR SRC2 fluor cs -1%.
